The list is not random: actives were taken first. Their share in the collection is about 1%.
USP2a block – inhibitors of human ubiquitin-specific protease USP2a | USP2 core, Ub-CHOP2 coupled fluorogenic reporter, 485/531 | Potency, µM (top dose mostly 38.3 µM), without a hit: top-dose activity change, negative = inhibition, hits mostly inhibitors | 330,000 tested, 0.01% active | AID 463254;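 note: plate controls were DMSO wells for no effect and full inhibition by NEM control for full effect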
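Deubiquitinase activity read as fluorescence (485/531 nm) after Ub-CHOP2 cleavage activates the enterokinase reporter on its substrate; USP2 core 10nM, Ub-CHOP2 and substrate 25nM each, 30min compound preincubation then 60min RT; data normalized to NEM, curves fitted.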
GALK inhibitor – blocks human galactokinase activity. P51570. Purified GALK, Kinase-Glo residual ATP luminescence. Potency, µM (highest dose often 57.5 µM), for inactives: top-dose activity change, negative = inhibition, actives largely listed as inhibitors. 270,000 tested, 0.007% active. AID 1868
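Quantitative HTS: GALK 5 nM, ATP 35 uM, galactose 100 uM, 1 h room temperature, then luciferase-based ATP detection.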
RGS4 inh – human RGS4 inhibition; 390,000 tested, 0.039% active; P49798; Potency, µM (titrated, usually from 114 µM), for the others: at the top dose activity change, negative = inhibition, usual class: inhibitors; AID 504845; Transcreener GDP fluorescence polarization, RGS4-accelerated GTP hydrolysis; note: nearly all actives have a fitted effect of over 75% in size
Target sequence (P49798 whole entry, looked up): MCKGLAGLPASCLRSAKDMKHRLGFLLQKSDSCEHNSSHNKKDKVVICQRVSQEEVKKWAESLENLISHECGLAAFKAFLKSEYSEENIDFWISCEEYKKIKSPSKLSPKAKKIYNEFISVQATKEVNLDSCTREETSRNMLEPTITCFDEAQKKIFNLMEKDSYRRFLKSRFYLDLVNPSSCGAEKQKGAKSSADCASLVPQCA
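MLSMR compounds (23 nl, pin-transferred) preincubated 10 min at room temperature with a 500nM (2x) first reagent, then RGS4 at 900nM (2x) plus Transcreener GDP mix added; fluorescence polarization (620/688 nm) read before and after 90 min at 30 °C.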
Eya2 inh – Eya2 (human) phosphatase inhibition; O00167; recombinant Eya2, OMFP fluorescence dephosphorylation (OMFP is methylfluorescein phosphate); Potency, µM (highest dose often 76.9 µM), without a hit: top-dose activity, negative = inhibition, usual class: inhibitors; 330,000 tested, 0.006% active
Target sequence (O00167 whole entry, looked up): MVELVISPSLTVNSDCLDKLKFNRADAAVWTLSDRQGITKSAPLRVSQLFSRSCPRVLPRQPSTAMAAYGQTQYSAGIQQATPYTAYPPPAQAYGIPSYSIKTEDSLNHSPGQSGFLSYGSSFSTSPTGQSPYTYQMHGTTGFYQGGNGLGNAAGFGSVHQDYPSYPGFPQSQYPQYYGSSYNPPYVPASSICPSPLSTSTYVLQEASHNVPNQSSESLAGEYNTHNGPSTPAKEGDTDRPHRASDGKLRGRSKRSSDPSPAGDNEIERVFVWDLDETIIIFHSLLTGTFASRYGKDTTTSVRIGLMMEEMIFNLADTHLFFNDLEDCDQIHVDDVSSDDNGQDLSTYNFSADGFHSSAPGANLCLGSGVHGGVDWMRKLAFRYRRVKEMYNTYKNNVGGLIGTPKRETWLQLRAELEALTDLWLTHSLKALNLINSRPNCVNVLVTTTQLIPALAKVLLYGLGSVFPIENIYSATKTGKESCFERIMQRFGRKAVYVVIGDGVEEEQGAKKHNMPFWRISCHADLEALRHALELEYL
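Eya2 protein (added as 0.2 uM solution) was preincubated with compound for 10 min at ambient temperature in 50 mM HEPES pH 7.5, 50 mM NaCl, 5 uM MgCl2, 0.05% BSA, 1 mM DTT. OMFP (added at 50 uM) then reacted 10 min; fluorescence read at 485/525 nm.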
TrxR1 substrate – substrates of rat thioredoxin reductase 1; purified TrxR1 substrate turnover, NADPH consumption readout; Potency, µM (doses to about 114 µM), for inactives: at the highest dose activity change, negative = substrate turnover; 390,000 tested, 0.01% active; AID 588456; note: nearly all actives have a fitted effect of over 50% in size
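Rat TrxR1, dispensed at 90 nM, was prereduced with 400 uM NADPH (final) for 5 min at ~22 deg C, then incubated with compound 15 min before 400 uM selenite. A first-read NADPH fluorescence drop versus no-compound background flagged substrates.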
rTrxR1 inhibitor – inhibitors of rat thioredoxin reductase 1; recombinant rTrxR1, NADPH fluorescence consumption, selenite substrate; O89049; 390,000 tested, 1% active; Potency, µM (doses to about 114 µM), for the others: at the highest dose activity change, negative = inhibition, most hits filed as inhibitors; note: nearly all actives have a fitted effect of over 65% in size
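Rat TrxR1 (90 nM in the dispensed reagent) was pre-reduced with 400 uM NADPH for 5 min at room temperature, then incubated with compound for 15 min. After 400 uM selenite was added, NADPH fluorescence (Ex 340/Em 450 nm) was followed for 8 min.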
Starred values were filed as active, the others as inactive; ? = inconclusive; . = no result shown; ! = not confirmed by another sample; [ ] = dose if it differs, or a comment. Calls come from the whole dose curve; as a rule, active = well fitted curve in the direction sought with a large enough effect; inconclusive = small, poorly fitted or top-dose-only effect, or another doubt; inactive = no such curve, though single readings can be large; an effect the other way counts as inactive or inconclusive. Unless noted, % is set by controls: 0 for no effect and ±100 for the full control effect; potency is the fitted concentration of half-maximal effect.

SMILES | USP2a block | GALK inhibitor | RGS4 inh | Eya2 inh | TrxR1 substrate | rTrxR1 inhibitor
COc1ccc(N2C(=O)CC(Sc3nnc(-c4ccccc4F)n3C)C2=O)cc1 (stereo not drawn) | 3% | 5% | -29% | 9% | 0% | 32µM*
COc1cc(C)c(NC(C)C(=O)c2c(C)[nH]c3ccccc23)cc1OC (stereo not drawn) | . | . | . | . | -8% | -22%
Cn1c2ccccc2c2c(C(=O)NCc3ccco3)cn(C3CCCCC3)c(=O)c21 | 0% | -1% | ? | 9% | 23% | 20µM*
CC(C)NS(=O)(=O)c1ccc2[nH]c3nc(SCC(=O)Nc4ccc(F)c(F)c4)nnc3c2c1 | . | . | -10% | . | 5% | 11%
O=C(O)c1ccccc1C(=O)OCCc1cc2ccccc2c(=O)o1 | 2% | . | 12% | 5% | -7% | 11%[57.1 µM]
COc1ccc(CNCc2ccccc2)cc1COc1ccc(NC(C)=O)cc1 | . | . | 5% | . | 0% | -10%
O=C1CC(Nc2ccc(N3CCOCC3)cc2)C(=O)N1c1ccccc1 (stereo not drawn) | -1% | 0% | 11% | 8% | 13% | ?
CN(C)c1ccc(/C=C/c2ccnc3c(O)ccc(O)c23)cc1 | . | . | . | . | 21% | 18%
CN1CCN(c2cc(=O)n(C3CCCCC3)c(=O)[nH]2)CC1 | -1% | 1% | -24% | 0% | 4%[57.1 µM] | 25µM*
O=C(C[n+]1cccc(Cl)c1)c1ccc(O)c(O)c1 | . | . | . | . | -10% | -7%
Cn1nc([N+](=O)[O-])c(C(C#N)c2ccccn2)c(Cl)c1=O (stereo not drawn) | 2% | -3% | -6% | -4% | -4% | 2.8µM*
CN(Cc1ccco1)S(=O)(=O)c1nnc(NC(=O)c2ccccc2Cl)s1 | 3% | 3% | ? | 5% | 2% | 25µM*!
O=C1C(Cl)=C(Nc2ccccc2O)C(=O)N1c1ccccc1 | -1% | 1% | -36% | -11% | -4% | 45µM*
Nc1ccc(S(=O)(=O)O)cn1 | 0% | -1% | 4% | -23% | 7% | 23%
O=C(O)C1Nc2c(Cl)cc(Cl)c(Cl)c2C2C=CCC12 (stereo not drawn) | . | . | ? | . | -1% | ?
COc1ccc(OC)c(/C=C/c2c3ccccc3cc[n+]2C)c1 | . | . | . | . | -13% | -15%
CCN(CC)c1ccc(S(=O)(=O)N2CCOCC2)cc1NC(=O)COC(=O)/C=C/c1ccccc1 | . | . | 3% | . | -11% | -4%
CNc1c(Br)cc(/C=C2\C=C(C(O)c3cc(Br)c(NC)c(Br)c3)c3ccccc32)cc1Br (stereo not drawn) | . | . | . | . | 0% | 38%[0.0914 µM]
C=C1C=C(C)n2ncc(C(=O)Nc3ccc(NC(C)=O)c(Cl)c3)c2N1 | . | . | . | . | 0% | 3%
Fc1ccc(CNc2nc(-c3ccco3)cc(C(F)(F)F)n2)cc1 | 0% | -1% | -46% | -3% | 0% | 25µM*
COc1ccc(/C(O)=C2/C(=O)C(=O)N(CCN3CCOCC3)C2c2ccccn2)cc1OC (stereo not drawn) | 1% | 0% | ? | 3% | -11% | 45µM*
O=C(CCN1CCCCC1)c1ccccc1 | 3% | 0% | 16% | -19% | 10%[2.29 µM] | ?
Cn1cnc([N+](=O)[O-])c1S(=O)(=O)c1ccc(Cl)cc1 | 2% | 3% | 2% | 0% | 5%[57.1 µM] | 0.32µM*
CN(CCO)c1cc(N2CCCCC2)c2nonc2c1[N+](=O)[O-] | -3% | 3% | -4% | -1% | -18% | 45µM*
O=C(CCl)Nc1cn(-c2ccccc2)nc1-c1ccccc1 | 1% | 1% | -10%[56.9 µM] | 0% | 4% | 13µM*
SMILES | USP2a block | GALK inhibitor | RGS4 inh | Eya2 inh | TrxR1 substrate | rTrxR1 inhibitor
COc1cc(CN2c3ccc(Br)cc3C(=O)CS2(=O)=O)cc(OC)c1 | . | . | . | . | -5% | ?
Cc1ccc(CNC(=O)C2CCC(=O)N(CC3CCCCC3)C2)o1 (stereo not drawn) | 1% | -6% | -17% | 5% | -13% | 50µM*
COCCn1c(SCC(=O)c2ccc3c(c2)OCCO3)nnc1C(C)C | 3% | 0% | ? | 3% | -3% | -11%
O=C(Cn1ncc(Cl)c(Cl)c1=O)NC1CCS(=O)(=O)C1 (stereo not drawn) | -3% | 7% | -52% | -5% | -2% | 13µM*
O=C(C=Cc1ccco1)N1CCOCC1 | . | . | 25% | . | -9%[2.29 µM] | -19%[57.1 µM]
C[N+]1(CC(=O)c2ccc(O)c(O)c2)CCOCC1 | . | . | . | . | -13% | -16%
Cc1ccc(C(=O)CCS(=O)(=O)c2ccc(Cl)cc2)cc1 | -1% | -9% | 1% | -1% | -1% | 0.56µM*
O=C(Cn1ncc(Cl)c(Cl)c1=O)NC1CCCCC1 | 0% | . | -30% | -8% | 1% | 56µM*
Cc1cc2ccccc2c[n+]1C | . | . | . | . | 7% | -15%
CCOC(=O)N(C(=O)c1ccccc1)c1ccccc1 | . | . | . | . | 1% | 10%
c1ccc(Nc2nc(NCc3ccco3)nc3nccnc23)cc1 | . | . | ? | . | -1% | -9%
Cc1cc(F)ccc1S(=O)(=O)N(C(=O)c1ccncc1)c1ccc(OC(=O)c2ccncc2)cc1 | 9% | 0% | 1% | -23% | 4%[57.1 µM] | 1%[57.1 µM]
COc1cc2nc(N3CCCN(C)CC3)nc(NC3CCOCC3)c2cc1OC | . | . | . | . | 77% | -20%
CCOc1cc(/C=C2\NC(=O)NC2=O)cc([N+](=O)[O-])c1O | -14% | . | 7%[11.4 µM] | -1% | -11% | 50µM*
COc1cc2c(C#N)c(N3CCCC3)nc(N)c2c(N)n1 | 1% | -8% | ? | 2% | 16µM*! | -26%[57.1 µM]
COC(=O)N1C(=O)[C@](c2ccc(Cl)cc2)(C(C)C)N1C(=O)OC | 2% | . | -47% | -16% | 4% | 7.9µM*
Cc1ccc(SC2=C(N(C)C)C(=O)c3ccccc3C2=O)cc1 | . | . | ? | . | -6% | 7.9µM*
CC(=O)C1=C(S(=O)(=O)c2ccc(C)cc2)CS(=O)(=O)C1 | 1% | -3% | ? | -12% | -1% | 1.3µM*
Oc1ccc(Cl)cc1C1C=C(c2ccc3c(c2)OCO3)NC(c2ccc(Cl)cc2)N1 (stereo not drawn) | . | . | -17% | . | 3% | ?
Cc1ccc(NC(=O)c2cc(N3C(=O)C=CC3=O)ccc2N2CCOCC2)cc1 | 0% | 1% | ? | 4% | 5%[57.1 µM] | 0.89µM*
COc1ccc(CC(=O)OCCc2cc3cc(OC)c(OC)cc3c(=O)o2)cc1 | -8% | . | 29% | -26% | 2% | 18µM*
COc1ccc(C(NC(=O)/C=C/c2ccco2)c2ccc(OC)c(OC)c2)cc1OC | 3% | 1% | ? | 0% | -8% | 4.5µM*
CC1CCCN(c2cc(N(C)CCO)c([N+](=O)[O-])c3nonc23)C1 (stereo not drawn) | -4% | -1% | -8% | -14% | -13%[57.1 µM] | -10%[57.1 µM]
COC(=O)C1=C(NC(=O)COc2ccc3ccccc3c2)CCS1 | -1% | 0% | -17% | 6% | 30% | 79µM*
CCOC(=O)c1sc2nc3n(c(=O)c2c1C)CCC(C)CC3 (stereo not drawn) | 6% | 1% | -45% | -6% | 8% | 0%

Assay outcomes from PubChem.
